According to PubChem BioAssay (EPA / NIEHS):
Activity calls are given as the source filed them. The calls were made as follows: active = hit-call score of the fitted dose curve at least 0.9, where 1 is the maximum; inactive = score below 0.9.

Tests used:
Details in all cases: mRNA level, 48 h; actives raise or lower the signal
[1] = read-out: DNA damage-inducible transcript 3 (DDIT3), DDIT3 (gene 1649); test: LTEA_HepaRG_DDIT3: Life Technologies and Expression Analysis (LTEA) Assay for DNA damage-inducible transcript 3 (DDIT3) using HepaRG (AID 2283488)
Procedure, shortened: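 Cells are human HepaRG liver cells treated for 48 h with eight half-log concentrations up to 100 uM in 0.5% DMSO. Transcript levels come from qRT-PCR normalized to three housekeeping genes, with activity fitted in both directions relative to vehicle.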

[2] = read-out: Pro-epidermal growth factor (Homo sapiens) (UniProt P01133); test: LTEA_HepaRG_EGF: Life Technologies and Expression Analysis (LTEA) Assay for Epidermal growth factor (EGF) using HepaRG (AID 2283489)
Procedure, shortened: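 HepaRG, 48 h dosing, 100 uM top, half-log x8, 0.5% DMSO. Readout: TaqMan qRT-PCR (Fluidigm array), housekeeping-normalized. Gain or loss of signal fit vs DMSO.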

[3] = read-out: Early growth response protein 1 (EGR1) transcription factor, EGR1 (gene 1958); test: LTEA_HepaRG_EGR1: Life Technologies and Expression Analysis (LTEA) Assay for Early growth response protein 1 (EGR1) transcription factor using HepaRG (AID 2283490)
Procedure, shortened: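 EGR1 expression change in human HepaRG after 48 h chemical exposure, assessed by housekeeping-normalized qRT-PCR; concentration-response up to 100 uM, fitted in both directions against DMSO controls.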

[4] = read-out: Ezrin (EZR), EZR (gene 7430); test: LTEA_HepaRG_EZR: Life Technologies and Expression Analysis (LTEA) Assay for Ezrin (EZR) using HepaRG (AID 2283491)
Procedure, shortened: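 HepaRG, 48 h chemical exposure, 8-pt half-log series from 100 uM, 0.5% DMSO vehicle, duplicates. Read-out: EZR mRNA by TaqMan qRT-PCR (Fluidigm array), housekeeping-normalized; bidirectional curve fit vs DMSO baseline.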

[5] = read-out: Cytochrome P450 3A7 (Homo sapiens) (UniProt P24462); test: LTEA_HepaRG_CYP3A7: Life Technologies and Expression Analysis (LTEA) Assay for CYP3A7 using HepaRG (AID 2283492)
Procedure, shortened: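 Human HepaRG liver cells, 48 h post-plating, switched to serum-free induction medium and exposed in duplicate for 48 h. Dosing: 100 uM top, half-log dilutions, 8 points, 0.5% DMSO vehicle. Read-out: CYP3A7 mRNA, gain or loss fitted against DMSO baseline.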

[6] = read-out: Fatty Acid-Binding Protein 1 (FABP1), FABP1 (gene 2168); test: LTEA_HepaRG_FABP1: Life Technologies and Expression Analysis (LTEA) Assay for Fatty Acid-Binding Protein 1 (FABP1) using HepaRG (AID 2283494)
Procedure, shortened: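 Values reflect bidirectional concentration-response fitting of FABP1 mRNA change against 0.5% DMSO controls. Human HepaRG cultures received eight half-log doses (top 100 uM) for 48 h; expression quantified by TaqMan qRT-PCR with housekeeping-gene normalization.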

[7] = read-out: Cytochrome P450 4A22 (Homo sapiens) (UniProt Q5TCH4); test: LTEA_HepaRG_CYP4A22: Life Technologies and Expression Analysis (LTEA) Assay for Cytochrome P450 4A22 (CYP4A22) using HepaRG (AID 2283495)
Procedure, shortened: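 Readout is CYP4A22 transcript induction or loss, quantified by qRT-PCR and normalized to ACTB, GAPDH and POLR2A. Human HepaRG cells receive test chemicals for 48 h at eight half-log concentrations from 100 uM in 0.5% DMSO.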

[8] = read-out: Glutathione S-Transferase (GSTA2), GSTA2 (gene 2939); test: LTEA_HepaRG_GSTA2: Life Technologies and Expression Analysis (LTEA) Assay for Glutathione S-Transferase (GSTA2) using HepaRG (AID 2283497)
Procedure, shortened: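 Oxidative-stress marker GSTA2 is quantified by TaqMan qRT-PCR in HepaRG cultures treated 48 h across an eight-point range to 100 uM. Expression is normalized to endogenous controls and compared with 0.5% DMSO vehicle.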

[9] = read-out: Glutamate-cysteine ligase catalytic (GCLC), GCLC (gene 2729); test: LTEA_HepaRG_GCLC: Life Technologies and Expression Analysis (LTEA) Assay for Glutamate-cysteine ligase catalytic (GCLC) using HepaRG (AID 2283498)
Procedure, shortened: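 Oxidative-stress marker GCLC is measured as mRNA change in human HepaRG liver cells after 48 h chemical treatment in 0.5% DMSO, eight concentrations from 100 uM. Activity is fitted bidirectionally against vehicle.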

[10] = read-out: growth arrest and DNA damage 45 (GADD45G), GADD45G (gene 10912); test: LTEA_HepaRG_GADD45G: Life Technologies and Expression Analysis (LTEA) Assay for growth arrest and DNA damage 45 (GADD45G) using HepaRG (AID 2283499)
Procedure, shortened: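 Gain or loss of GADD45G mRNA, quantified by TaqMan qRT-PCR against three housekeeping genes, is fitted in both directions relative to 0.5% DMSO. Human HepaRG cultures receive test chemical for 48 h at up to 100 uM.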

[11] = read-out: Glutamate-cysteine ligase regulatory (GCLM), GCLM (gene 2730); test: LTEA_HepaRG_GCLM: Life Technologies and Expression Analysis (LTEA) Assay for Glutamate-cysteine ligase regulatory (GCLM) using HepaRG (AID 2283500)
Procedure, shortened: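 Endpoint is GCLM transcript level by qRT-PCR, normalized to three housekeeping genes, after 48 h chemical exposure of human HepaRG cells (0.5% DMSO vehicle, top 100 uM, half-log dilutions). Fitting was bidirectional relative to DMSO.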

[12] = read-out: Glutathione S-transferase M3 (GSTM3), GSTM3 (gene 2947); test: LTEA_HepaRG_GSTM3: Life Technologies and Expression Analysis (LTEA) Assay for Glutathione S-transferase M3 (GSTM3) using HepaRG (AID 2283501)
Procedure, shortened: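 HepaRG, plated 48 h, then serum-free induction medium; test chemical 48 h, duplicate; 100 uM top, half-log x8, 0.5% DMSO. Read-out: GSTM3 mRNA (TaqMan qRT-PCR, Fluidigm array). Bidirectional fit vs DMSO.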

[13] = read-out: Heat shock 70 kDa protein 1 (HSPA1A), gene 3303; test: LTEA_HepaRG_HSPA1A: Life Technologies and Expression Analysis (LTEA) Assay for Heat shock 70 kDa protein 1 (HSPA1A) using HepaRG (AID 2283502)
Procedure, shortened: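 Cells were plated and cultured for 48 h, then switched to serum-free induction medium. Chemicals were added at eight half-log concentrations up to 100 uM for 48 h. RNA was then isolated and HSPA1A measured by qRT-PCR with bidirectional curve fitting against DMSO.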

[14] = read-out: Hypoxia-inducible factor 1-alpha (Homo sapiens) (UniProt Q16665); test: LTEA_HepaRG_HIF1A: Life Technologies and Expression Analysis (LTEA) Assay for Hypoxia-inducible factor 1 (HIF1A) Trancription factor using HepaRG (AID 2283503)
Procedure, shortened: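 HIF1A transcript level read by qRT-PCR (ACTB, GAPDH, POLR2A normalization) after 48 h chemical exposure of HepaRG cultures. Eight half-log concentrations, top 100 uM, 0.5% DMSO vehicle, duplicates; bidirectional curve fit against DMSO baseline.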

HGF (gene 3082) = test: LTEA_HepaRG_HGF: Life Technologies and Expression Analysis (LTEA) Assay for Hepatocyte Growth Facto (HGF) using HepaRG (AID 2283505)
Procedure, shortened: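 Read-out is HGF transcript level by qRT-PCR, normalized to three housekeeping genes, fitted bidirectionally against 0.5% DMSO vehicle. Human HepaRG cells received test chemicals for 48 h at up to 100 uM.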

[15] = read-out: Insulin Like Growth Factor 1 (IGF1), IGF1 (gene 3479); test: LTEA_HepaRG_IGF1: Life Technologies and Expression Analysis (LTEA) Assay for Insulin Like Growth Factor 1 (IGF1) using HepaRG (AID 2283506)
Procedure, shortened: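 Cells are thawed, plated and cultured 48 h, then exposed in duplicate to chemical (highest 100 uM, half-log steps, 0.5% DMSO) for another 48 h. Total RNA is analysed by Fluidigm qRT-PCR for IGF1 expression relative to vehicle.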

[16] = read-out: Intercellular Adhesion Molecule 1 (ICAM1), ICAM1 (gene 3383); test: LTEA_HepaRG_ICAM1: Life Technologies and Expression Analysis (LTEA) Assay for Intercellular Adhesion Molecule 1 (ICAM1) using HepaRG (AID 2283507)
Procedure, shortened: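 Readout is qRT-PCR mRNA level, normalized to three housekeeping genes and fitted bidirectionally against 0.5% DMSO vehicle. Human HepaRG cultures received compound for 48 h, top concentration 100 uM with half-log dilutions.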

[17] = read-out: 3-Hydroxy-3-Methylglutaryl-CoA Synthase 2 (HMGCS2), HMGCS2 (gene 3158); test: LTEA_HepaRG_HMGCS2: Life Technologies and Expression Analysis (LTEA) Assay for 3-Hydroxy-3-Methylglutaryl-CoA Synthase 2 (HMGCS2) using HepaRG (AID 2283504)
Procedure, shortened: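 HepaRG, plated 48 h then switched to serum-free induction media; cmpd 8-pt, max 100 uM, 1/2-log, 0.5% DMSO, n=2, 48 h. HMGCS2 mRNA by Fluidigm TaqMan qRT-PCR, ACTB/GAPDH/POLR2A norm; bidirectional fit vs DMSO.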

CYP3A5 (gene 1577) = test: LTEA_HepaRG_CYP3A5: Life Technologies and Expression Analysis (LTEA) Assay for CYP3A5 using HepaRG (AID 2283493)
Procedure, shortened: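 Human HepaRG hepatic cells receive 48 h chemical treatment at eight concentrations (half-log steps from 100 uM) in 0.5% DMSO. Expression of CYP3A5 is quantified by Fluidigm qRT-PCR and normalized to three reference genes.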

[18] = read-out: Cytochrome P450 7A1 (Homo sapiens) (UniProt P22680); test: LTEA_HepaRG_CYP7A1: Life Technologies and Expression Analysis (LTEA) Assay for Cytochrome P450 7A1 (CYP7A1) using HepaRG (AID 2283496)
Procedure, shortened: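 HepaRG, 48 h exposure, 8-pt half-log series from 100 uM, 0.5% DMSO vehicle, duplicates. Readout: TaqMan qRT-PCR mRNA vs three housekeeping genes; bidirectional curve fit against DMSO baseline.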

Measured: AC50

Sequence of Cytochrome P450 3A7 (Homo sapiens) (P24462 whole entry, looked up): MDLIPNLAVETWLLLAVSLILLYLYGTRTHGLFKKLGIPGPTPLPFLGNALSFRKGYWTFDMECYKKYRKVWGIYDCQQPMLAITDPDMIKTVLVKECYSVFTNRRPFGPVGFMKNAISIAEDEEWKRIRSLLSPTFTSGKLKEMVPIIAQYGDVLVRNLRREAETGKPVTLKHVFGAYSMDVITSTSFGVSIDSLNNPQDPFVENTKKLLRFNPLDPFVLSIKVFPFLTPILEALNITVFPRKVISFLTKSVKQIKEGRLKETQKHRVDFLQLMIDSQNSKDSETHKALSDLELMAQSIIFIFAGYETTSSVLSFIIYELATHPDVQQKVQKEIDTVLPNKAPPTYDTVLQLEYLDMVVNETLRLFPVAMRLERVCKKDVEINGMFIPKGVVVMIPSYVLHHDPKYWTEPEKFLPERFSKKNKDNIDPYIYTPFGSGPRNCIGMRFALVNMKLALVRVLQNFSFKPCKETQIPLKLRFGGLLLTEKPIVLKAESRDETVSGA
Sequence of Hypoxia-inducible factor 1-alpha (Homo sapiens) (Q16665 whole entry, looked up): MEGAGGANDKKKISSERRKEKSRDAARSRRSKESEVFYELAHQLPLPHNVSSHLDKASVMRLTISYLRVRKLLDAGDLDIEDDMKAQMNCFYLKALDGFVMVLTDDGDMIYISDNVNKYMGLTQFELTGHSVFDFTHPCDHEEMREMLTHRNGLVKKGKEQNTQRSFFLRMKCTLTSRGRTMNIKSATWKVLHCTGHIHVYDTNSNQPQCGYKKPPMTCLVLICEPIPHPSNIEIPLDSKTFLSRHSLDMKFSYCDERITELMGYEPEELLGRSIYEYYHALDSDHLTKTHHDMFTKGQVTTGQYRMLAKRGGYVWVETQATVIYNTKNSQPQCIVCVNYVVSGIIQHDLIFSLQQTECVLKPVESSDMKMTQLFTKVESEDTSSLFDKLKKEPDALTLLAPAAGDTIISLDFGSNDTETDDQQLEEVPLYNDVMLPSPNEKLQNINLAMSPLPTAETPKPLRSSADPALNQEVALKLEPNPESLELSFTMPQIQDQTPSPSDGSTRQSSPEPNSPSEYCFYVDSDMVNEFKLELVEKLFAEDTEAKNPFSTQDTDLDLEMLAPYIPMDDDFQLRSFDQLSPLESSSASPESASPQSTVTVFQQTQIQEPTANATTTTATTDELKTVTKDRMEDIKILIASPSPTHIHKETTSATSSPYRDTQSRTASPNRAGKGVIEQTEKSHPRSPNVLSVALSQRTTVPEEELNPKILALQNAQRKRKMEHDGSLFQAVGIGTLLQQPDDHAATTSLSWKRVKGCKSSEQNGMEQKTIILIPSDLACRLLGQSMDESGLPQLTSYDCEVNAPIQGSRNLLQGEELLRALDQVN

S=c1[nH]c2ccccc2s1
not listed: [17] | CYP3A5 (gene 1577) | [18]
inactive: all other assays above

Cn1cnc2c1c(=O)[nH]c(=O)n2C
not listed: [5] | [7] | [14] | CYP3A5 (gene 1577) | [18]
inactive: all other assays above

CC1=C(C)S(=O)(=O)CCS1(=O)=O
inactive: [1] | [4] | [10] | [12] | [13] | HGF (gene 3082) | [16]
active: [2] 12 µM | [3] 80.6 µM | [5] 72 µM | [6] 88.1 µM | [7] 50 µM | [8] 90.3 µM | [9] 70.6 µM | [11] 0.214 µM | [14] 77.1 µM | [15] 50 µM

OCC(CO)n1cnc(-c2ccc(F)cc2)c1-c1ccnc(Oc2ccccc2)n1
active: [3] 20.7 µM | [5] 7.88 µM | [6] 11.2 µM | [7] 16.6 µM | [13] 37 µM
not listed: [17] | CYP3A5 (gene 1577) | [18]
inactive: all other assays above

CS(=O)(=O)c1ccc([C@@H](C[C@H]2CCC(=O)C2)C(=O)Nc2cnccn2)cc1Cl
active: [1] 18.6 µM | [2] 23.5 µM | [9] 1.01 µM | [11] 1.81 µM | [12] 17.6 µM | [13] 13.4 µM | HGF (gene 3082) 1.71 µM | [15] 1.24 µM | [16] 1.48 µM
inactive: [3] | [4] | [6] | [8] | [10] | [14] | [17]

O=C1NC(=O)C(c2ccccc2)(c2ccccc2)N1
active: [6] 17.9 µM | [7] 9.92 µM | [8] 9.92 µM
not listed: [5] | [14] | [17]
inactive: all other assays above
